The source of these data is PubChem BioAssay AID686979 (National Center for Advancing Translational Sciences (NCATS), 2013).

Molecules are shown by their SMILES. Out of some 420,000 compounds screened, about 50,000 (12%) were called active. Not shown: some 26% with an inconclusive outcome. The sample as a whole holds a higher share of actives than the screen did. Values without a mark were called inactive. Calls follow the shape of the dose curve; as a rule, active = well fitted inhibition curve with a large enough effect; inconclusive = small, poorly fitted or top-dose-only effect; inactive = flat fitted curve, though single readings scatter.
% is scaled to controls: 0 for no effect and ±100 for the full control effect; potency is read from the fitted curve at half-maximal effect.

This test can be described thus: qHTS for Inhibitors of human tyrosyl-DNA phosphodiesterase 1 (TDP1): qHTS in cells in presence of CPT. Also: nearly all actives have a fitted effect of over 55% in size. The following applies: chicken DT40 Tdp1-/-;hTDP1 cells + 20 nM CPT, ATP luminescence, 48 h; series mostly up to 46.2 µM; activity change, negative = growth inhibition: at the top concentration. In outline: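 Cell growth measured by CellTiter-Glo luminescence after a minimum 48 h, 37 C compound exposure with 20 nM CPT in Tdp1-knockout DT40 cells stably expressing hTDP1, seeded 400/well; qHTS titration format.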
Turning to `O=C(O)/C=C/c1ccc(S(=O)(=O)N2CCCCCC2)cc1`, the “activity change, negative = growth inhibition” value was 9.25%.
Regarding `N#CCCN(C(=O)COC(=O)c1ccc2c(c1)OCCO2)c1ccccc1`, the “activity change, negative = growth inhibition” value is -0.784%.
Still for that read-out and setting: under `COc1ccc(CCNC(=O)CCn2c(=O)oc3ccccc32)cc1OC` stands -8.19%.
`CCOc1ccc(/C=C/C(=O)N(CC)CC(=O)NCc2cccs2)cc1OC`: the “activity change, negative = growth inhibition” value was -17.8%.
As for `Cc1cc(C)c2cc(CN(Cc3cccs3)Cc3nnnn3CC3CCCO3)c(=O)[nH]c2c1` (stereo unspecified), the Potency is 23.1 µM (active).
`COc1ccc(Cl)cc1NC(=O)COc1ccc2c(c1)OCO2`: the “activity change, negative = growth inhibition” value is 4.49%.
Still for that read-out and setting: as for `COc1ccc(NC(=O)CN(C)C(=O)CC2CCCCC2)cc1`, the figure is 1.32%.
As to `CCC(=O)/C(=C(/O)c1ccccc1)c1nc2ccccc2[nH]1`, the “activity change, negative = growth inhibition” value is -24.3%.
`Cc1ccc(NC(=O)c2ccc(CSc3ncnc4nc[nH]c34)cc2)c(C)c1`: the Potency was 23.1 µM (active).
With `CN(C)S(=O)(=O)c1cc(NC(=O)CN2C(=O)NC3(CCCc4ccccc43)C2=O)ccc1Cl` (stereo unspecified), the Potency is 16.4 µM (active).
With `O=C(COC(=O)Cc1ccc([N+](=O)[O-])cc1)NC1CCCCCC1`, the “activity change, negative = growth inhibition” value is -14.7%.
For `CCC(C)c1ccc(NC(=S)N2CCCC2)cc1` (stereo unspecified), the Potency is 13 µM (active).
Regarding `CCc1ccc(N2CC(C(=O)N3CCCCCC3)CC2=O)cc1` (stereo unspecified), the “activity change, negative = growth inhibition” value is 2.2%.
On the same count and under the same terms, under `COc1ccc(S(=O)(=O)NC(C)C(=O)NCc2ccncc2)cc1Cl` (stereo unspecified) stands -17.2%.
Still for that read-out and setting: as for `CCOCCCNCc1ccc(OCc2ccc(F)cc2)c(OC)c1`, the figure is -17.6%; as for `O=C(O)CC12CC3CC(C1)CC(n1ncc(NCc4ccc(F)cc4)c(Cl)c1=O)(C3)C2`, 2.86%.
For the compound `Cn1nnc2cc(C(=O)NCCC3=CCCCC3)ccc21`, the “activity change, negative = growth inhibition” value is -5.42%.
In the case of `CCc1ccc(-c2cc3c(=O)n(CC(=O)NCCCN4CCN(Cc5ccccc5)CC4)nc(C)n3n2)cc1`, the Potency is 20.6 µM (active).
`COc1ccc(CNC(=O)C[C@H]2C[C@H](C(=O)N3CCOCC3)[C@@]3(CCC4CCCC4)c4[nH]c5ccc(Cl)cc5c4CCN3C2=O)cc1OC`: the Potency was 16.4 µM (active).
With `C/C(=N\NC(=O)C1(C)CC1(Br)Br)c1ccc(C)cc1C` (stereo unspecified), the “activity change, negative = growth inhibition” value was -18.8%.
Same read-out and setting: as for `CCCc1c(C(=O)N/N=C(\C)CCc2ccc(OC)cc2)nnn1-c1nonc1N`, the figure is -9%; as for `Cc1cnc(C)c(-c2cc(F)c3c(c2)CC(CNC(=O)c2cccc(Cn4cccn4)c2)O3)n1` (stereo unspecified), -5.96%.
With `Cc1nn(CC(=O)Nc2ccc(F)cc2)c(=O)c2ccccc12`, the “activity change, negative = growth inhibition” value was 0.617%.
For the compound `COc1ccc(C(=O)Nc2ccc(CN3CCOCC3)cc2)cc1`, the “activity change, negative = growth inhibition” value was -20.4%.
Still for that read-out and setting: as for `Cc1ccn2c(Nc3ccc4c(c3)OCCO4)c(-c3ccc(C)s3)nc2c1`, the figure is -13.7%; as for `COc1ccccc1C(=O)NCCC(=O)NCC(c1ccco1)N1CCCCC1` (stereo unspecified), -7.77%.
As to `C=CCc1ccc(OCC(O)CN2CCN(Cc3ccccc3)CC2)c(OC)c1` (stereo unspecified), the “activity change, negative = growth inhibition” value was -24.3%.
Same read-out and setting: as for `CCn1nc(C)c(CNC(=O)C2CCC(=O)N(Cc3cccc(F)c3)C2)c1C` (stereo unspecified), the figure is -11.6%.
As for `COc1ccc(OC)c(S(=O)(=O)N2CCCC(C(=O)NCCc3ccccc3)C2)c1` (stereo unspecified), the “activity change, negative = growth inhibition” value is -18.8%.
Same read-out and setting: as for `O=C(COC(=O)Cc1ccccc1F)NNC(=O)c1ccc(Cl)cc1`, the figure is -7.31%; as for `COc1ccc(NC(=O)Cn2c(=O)n(Cc3ccc(C(=O)NCc4ccccc4Cl)cc3)c(=O)c3ccccc32)cc1`, -11.4%.
